From publication PMC12136788
Where a chain is given by its changes, count along the chain named. Over roughly 24,000 sequences, “enrichment r” has its median near 0.99; the highest 2% begin near 3.7. The list comes from a sample in which the highest values are over-represented; it also holds similar and randomly drawn sequences.

B1: chr12:56499883:56499884:+_ENSMUSG00000021024_ENSMUST00000021412|mus_mus|FALSE|FALSE (ssRNA)
RNA: GGGAGUUCUACAGUCCGACGAUCGAUAGUAAUGUGACGGUCAAAACCGGCGCUGGAACCCCGGGACAUGGCGUUCCUGCUAUUUUAAACACAGUCUGCACCCCGUAGCACACACACCAGGGACCCAAGCCCCCUCCCGGAAGUCAACAGAGGAUUGAGCAUCA
B2: chr8:110352747:110352748:+_ENSG00000120533_ENST00000521662|hu_mus|FALSE|FALSE (ssRNA)
RNA: GGGAGUUCUACAGUCCGACGAUCCAGGGCUCUGCCUUUUGGAGUGAUUUCAGCCACCAAGUCAUCAACAGUAACGUGUUCUAGUCCUUUUUCUUUAAUUACCUCUUUACAGUGUGCCUUUAGCUGAUCCUUCCAGCCGCACUCCAACAGAGGAUUGAGCAUCA
B3: chr6:31457689:31457690:+_ENSMUSG00000025609_ENSMUST00000142469|perfect_dup|motif|central (ssRNA)
RNA: GGGAGUUCUACAGUCCGACGAUCUGAUCAGGUCUACCAGGUUGCCUUUAGGAGGAGUCAUGCUGUCAGGAAAGAAAUUUACGGAGGUGUCAAAGAGCUGAGUUCUUUGAGCAUAGGUAUGAUCCACAUCUGAAAAGCCAUAAUCAACAGAGGAUUGAGCAUCA
B4: chr12:25667166:25667167:+_ENSMUSG00000036333_ENSMUST00000066652|mus_mus|motif|central (ssRNA)
RNA: GGGAGUUCUACAGUCCGACGAUCUCUUCCACAUAAUUUAUCACACUCUGUGAUAUAAGAACCGACAUUUUCACAGAAAUCGGUAGCCGACUUUAAUUCACCGUGUCACGGCCUGGCCGAAGACGGCGCCCUCAGCUCUGCAGACAACAGAGGAUUGAGCAUCA
B5: chr19:8913615:8913616:-_ENSMUSG00000071658_ENSMUST00000096259|mus_hu|mus_mus_mus_hu_False|1_8 (ssRNA)
RNA: GGGAGUUCUACAGUCCGACGAUCAGGGUACCAAAACCUUCUGCCUGAAAUGGGUGCCCCACCCAGUAGGGAGUUGCAGCUGAAAGUAUCUGAUGCAGAAGCAGUGACUAUACGAAAGGAGGCCCCUGAUGCUCAGACGAGAUCCAACAGAGGAUUGAGCAUCA
B6: chr2:241070490:241070491:-_ENSG00000172428_ENST00000607357|hu_mus|FALSE|FALSE (ssRNA)
RNA: GGGAGUUCUACAGUCCGACGAUCUCACAGACAUGGAGCACAUAGGACCGGGCGGCCUCACUGGACAUCAUCAUCAUCAAAAAGGUCUUCAAAAUCAUUAAAAAAGUCUGCAUGAACGGCCUUCUCAUUGGCUGCCAGGUCCAUCAACAGAGGAUUGAGCAUCA
B7: chr11:100882373:100882374:+_ENSMUSG00000019302_ENSMUST00000044721|mus_mus|FALSE|FALSE (ssRNA)
RNA: GGGAGUUCUACAGUCCGACGAUCUUCCUGGUUAGUGUUGAUUUCCUUCAGUUCAUUUUCAAUCUUCUCGAAAUUGGCCUCUAAGUCGAUCAUGUCCCGAGGGAAGGGCACCUCUGGGUUUUCACCGGUGUCCAUAAUUGGGAUCAACAGAGGAUUGAGCAUCA
B8: 90660906_90661026_1561_CDS_ENSG00000112182_ENST00000537989|human|control|control (ssRNA)
RNA: GGGAGUUCUACAGUCCGACGAUCAUCCCCCGCUCUGUCCUUGGCGUCAGGCUCAUCUCCAGACAGGCAGAGCGUGAUGCUCUCUUCCUCAUUCUCUUCACUGGGCGGCUCACUUUUAAUCUGCCCCCUGGCAAGCCCCGGCUUCAACAGAGGAUUGAGCAUCA
B9: chr2:119552488:119552489:+_ENSMUSG00000027304_ENSMUST00000028767|mus_hu|FALSE|FALSE (ssRNA)
RNA: GGGAGUUCUACAGUCCGACGAUCGAACAUCGCUUCUUUCCACUUCAUAAACUCACUUUCGGUGAAUUCUUGGUUUGAGACAAACUCUAAACGGAACACGCGUUGGUCAUUGCCAUGCCGUAGUUGCAGCCCUUUGUUUGUUCUCAACAGAGGAUUGAGCAUCA
B10: 98509248_98511339_722_CDS_ENSG00000140450_ENST00000268042|human|control|control (ssRNA)
RNA: GGGAGUUCUACAGUCCGACGAUCGUAUCCCUUUCUUUCAAUUUUGGCACUCAGCGAGACUGGACCAGAAGUGAAAAACCAACAGCCAACCAUUUUCUCUUGAGUUUUCAAUACAGGGGUUAAUAAUGCUGGUGUGUUGACAUCCAACAGAGGAUUGAGCAUCA
B11: chr16:45382771:45382772:-_ENSMUSG00000022661_ENSMUST00000163230|mus_mus|mus_mus_mus_hu_True|38_108 (ssRNA)
RNA: GGGAGUUCUACAGUCCGACGAUCCUGAGUGUUAUUGUAAGACAAAUGGACAGGGAGGGCAUGCUUCUCAAAAAAUGUGAGCUAUUGUCUAAGACUAACAAUAUUGCUCUAGCUAUAAAAAUAAGUUAAAUGAAUAAGUUAAGACAACAGAGGAUUGAGCAUCA
B12: chr16:45382771:45382772:-_ENSMUSG00000022661_ENSMUST00000163230|mus_mus|mus_mus_mus_hu_True|1_38 (ssRNA)
RNA: GGGAGUUCUACAGUCCGACGAUCCUGGGUCAUGUUAUAAGACAAAUGGACAGGGAGGGCAUGCUUCUCAAAAAAUGUGAGCUAUUGUCUAAGACUAACAAUAUUGCUCUAGCUAUAAAAAUAAGUUAAAUGAAUAAACAUUACCAACAGAGGAUUGAGCAUCA
B13: chr16:45382771:45382772:-_ENSMUSG00000022661_ENSMUST00000163230|mus_mus|mus_mus_mus_hu_True|38_88 (ssRNA)
RNA: B11 RNA with A27G, G30C, U31A, A33G, G36A, C50U
B14: chr3:8561242:8561243:+_ENSMUSG00000027500_ENSMUST00000029002|mus_hu|FALSE|FALSE (ssRNA)
RNA: GGGAGUUCUACAGUCCGACGAUCAACAACCAGCUCACAGUUUCCAAGUGGAAAAAUAUUCAGUAGCAUCAUGUACUUGUACUAUAGGUAAGAGCUUAAAAUGAACAUCAUCAAUCAUGGCAUCCACAAAUAAGCCACCUGACACAACAGAGGAUUGAGCAUCA
B15: chr16:45382771:45382772:-_ENSMUSG00000022661_ENSMUST00000163230|mus_mus|mus_mus_mus_hu_True|38_98 (ssRNA)
RNA: B11 RNA with A27G, G30C, U31A, A33G, G36A, A38G, A39G, A41C, A43C
B16: 107603385_107603505_2018_CDS_ENSG00000091136_ENST00000393561|human|control|control (ssRNA)
RNA: GGGAGUUCUACAGUCCGACGAUCGGAAUAUGGUAUGUUGUCAAUGAAAAACUCCAAAUAAGCCCCUUCAGGCACUCGGACGAAGCCGGCUCCAGUCCAGGAGGGAAUCCGGUCCUGGAUAUAUUGCCGCUCCACUAUGCUAACCAACAGAGGAUUGAGCAUCA
B17: chr7:149068622:149068623:-_ENSMUSG00000025139_ENSMUST00000001950|mus_hu|mus_mus_mus_hu_False|68_108 (ssRNA)
RNA: GGGAGUUCUACAGUCCGACGAUCGUGCAGGUACUGAGUGUGGCUUGUGGUCUGUCCUGGGUUAGAGCUGCUGGUAACACGGAACAUACCAUCUAGAACGUUCCAGUCCCGCCUGACACCUUCAUUCCCAAUGGAGAAGAAAUCCAACAGAGGAUUGAGCAUCA
B18: chr2:5814250:5814251:-_ENSMUSG00000025816_ENSMUST00000102981|mus_hu|mus_mus_mus_hu_True|58_58 (ssRNA)
RNA: GGGAGUUCUACAGUCCGACGAUCUUCCUUUCCGGUUUCUGAAUUUCUGGUAGAACUGCACAGAAUGGUUUGAUAACUUCUAAAAACUUGAUGCCCAUGGCUGCUGCUGGGGAGGCCCAGGGGGAAACCGCGGCCUCGGCGCUGCAACAGAGGAUUGAGCAUCA
B19: 97007495_97007615_238_CDS_ENSG00000121152_ENST00000240423|human|control|control (ssRNA)
RNA: GGGAGUUCUACAGUCCGACGAUCCAAUAAGCGAGGUGAGUCAGUGCUGAACUGCAGAUCAAAGACCCUCGAGCGCCUCCGCUGCAGCCGCUCCUUCUCAUCGUCAUUCUGAGGAAAGUCUUCGAGGACUGGGGUGCCAGGAAUCAACAGAGGAUUGAGCAUCA
B20: 96635784_96638769_164_5pUTR_ENSMUSG00000020876_ENSMUST00000107661|mouse|control|control (ssRNA)
RNA: GGGAGUUCUACAGUCCGACGAUCCCACAAGCCCAUGGGAAGGGCACAUAGGUGUUCGAGGAAGCUCUUCCGCCUGACAGAAAACCUGUCCCGUCCAUCAAGCAGCUGUUCUCAUUUUUCAGUCGGUAACCCACUCCUUUCACCCAACAGAGGAUUGAGCAUCA
B21: chr12:39756943:39756944:-_ENSG00000139116_ENST00000544797|hu_mus|hu_hu_hu_mus_False|28_68 (ssRNA)
RNA: GGGAGUUCUACAGUCCGACGAUCGGUUUGGCUGUUACCCCCAAGGGAAUCCUGCAAGAGUCUUGUCAGCUUGGAAUCUCUGUAAGGGACAUGGGUGGCUCUCUUGCUCUUGUCUCCCAAGGCGCUGAUUACAUUCCCAAGAGCCAACAGAGGAUUGAGCAUCA
B22: chr16:45382771:45382772:-_ENSMUSG00000022661_ENSMUST00000163230|mus_mus|mus_mus_mus_hu_True|18_38 (ssRNA)
RNA: GGGAGUUCUACAGUCCGACGAUCCUGGGUCAUGUUAUAAGACAAAUGGACAGGGAGGGCAUGCUUCUCAAAAAAUGUGAGCUAUUGUCUAAGACUAACAAUAUUGCUCUAGCUAUAUAAAAAUAAGAAAUGAAUAAGUUAAGACAACAGAGGAUUGAGCAUCA
B23: chr16:45382771:45382772:-_ENSMUSG00000022661_ENSMUST00000163230|mus_mus|mus_mus_mus_hu_True|38_38 (ssRNA)
RNA: B11 RNA with A27G, G30C, U31A, A33G, G36A
B24: chr16:45382771:45382772:-_ENSMUSG00000022661_ENSMUST00000163230|mus_mus|mus_mus_mus_hu_True|38_78 (ssRNA)
RNA: B11 RNA with A27G, G30C, U31A, A33G, G36A, G57A, C66U
B25: chr16:45382771:45382772:-_ENSMUSG00000022661_ENSMUST00000163230|mus_mus|mus_mus_mus_hu_True|38_48 (ssRNA)
RNA: B11 RNA with A27G, G30C, U31A, A33G, G36A, U87A
B26: chr19:16212804:16212805:+_ENSG00000167460_ENST00000300933|hu_mus|hu_hu_hu_mus_False|38_98 (ssRNA)
RNA: GGGAGUUCUACAGUCCGACGAUCAACAAUUCUGGAGAAGAACAUCAAUGUAACAUGGAACAGCAUUAAAGCUCAGUCAGAAGGCACAUGGGCAACAAUGACUAUUUCAGCAUUCUCGCUUGGAAUGCUUAAAGACAAUCUGUUCAACAGAGGAUUGAGCAUCA
B27: chr4:76721835:76721836:+_ENSG00000138768_ENST00000264904|hu_mus|hu_hu_hu_mus_True|8_28 (ssRNA)
RNA: GGGAGUUCUACAGUCCGACGAUCGUUUGGCUGGGGUUUCUGAGACGCUCUGGAAUAUAACUCAUGUUUGCUAAUAAAUCCUAGUUUCUCUAUGAAAUUCUCUUUGCAAUCCUCUUCCUCUAUUAGUGUUUUAGCUUUCUCUUUCAACAGAGGAUUGAGCAUCA
B28: chr4:76721835:76721836:+_ENSG00000138768_ENST00000264904|hu_mus|hu_hu_hu_mus_True|18_28 (ssRNA)
RNA: GGGAGUUCUACAGUCCGACGAUCGUUUGGCUGGGGUUUCUGAGACGCUCUGGAAUAUAACUCAUGUUUGCUAAUAAAUCCUAGUUUCUCUAUGAAAUUCUCUUUGCAAUCCUCUUCUCAAUCAGUUUGCUUUAGUUUCUCUUUCAACAGAGGAUUGAGCAUCA

Target: T1, UNK ZnF1-3 (human, UniProt Q9C0B0 31-174)
T1 sequence: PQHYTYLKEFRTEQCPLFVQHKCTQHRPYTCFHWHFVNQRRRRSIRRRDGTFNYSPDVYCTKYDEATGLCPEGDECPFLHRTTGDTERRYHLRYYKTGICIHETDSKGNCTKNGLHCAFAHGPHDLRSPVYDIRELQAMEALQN
Experiment: nsRBNS (natural sequence RNA bind-n-seq); RBNS binding buffer (assumed for nsRBNS): 25 mM Tris pH 7.5, 150 mM KCl, 3 mM MgCl2, 0.01% Triton X-100, 500 ug/ml BSA, 20 U/ml SUPERase-In, 4 C; UNK is unkempt and MSI1 is Musashi-1; names of the RNAs are library labels; protein concentration not given here; high values mean tight binding

| Binder | binding signal [enrichment R] |
| --- | --- |
| B1 | 0.679 |
| B2 | 0.801 |
| B3 | 1.63 |
| B4 | 0.699 |
| B5 | 1.25 |
| B6 | 0.924 |
| B7 | 0.394 |
| B8 | 0.641 |
| B9 | 0.468 |
| B10 | 1.16 |
| B11 | 8.75 |
| B12 | 6.59 |
| B13 | 7.9 |
| B14 | 1.49 |
| B15 | 11.2 |
| B16 | 0.989 |
| B17 | 0.783 |
| B18 | 1.21 |
| B19 | 1.1 |
| B20 | 1.14 |
| B21 | 0.792 |
| B22 | 10.5 |
| B23 | 16.7 |
| B24 | 13.9 |
| B25 | 8.11 |
| B26 | 1.15 |
| B27 | 0.588 |
| B28 | 0.475 |
